# Test results published in PubChem BioAssay (Tox21).
# The source made the active and inactive calls. Where a call stands in place of a potency, no number is given. The call rests on the fitted dose curve.
# Molecular target: Acetylcholinesterase (Homo sapiens) (UniProt P22303)
# Assay: Acetylcholinesterase (AChE) small molecule antagonists: enzyme-based qHTS assay with human liver microsomes (AID 1347399); further: nearly all actives have a fitted effect of over 60% in size
# Details: Potency: qHTS inhibition; series mostly up to 115 µM
# In short: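 Recombinant human AChE (50 mU/mL in the enzyme mix) and human liver microsomes (0.25 mg/mL final) were preincubated with compound and NADPH (0.25 mg/mL final) for 30 min at 37 C. Acetylthiocholine/DTNB was then added; thiocholine was read colorimetrically after 10 min at room temperature.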
# Chain of Acetylcholinesterase (Homo sapiens) (P22303 whole entry, looked up): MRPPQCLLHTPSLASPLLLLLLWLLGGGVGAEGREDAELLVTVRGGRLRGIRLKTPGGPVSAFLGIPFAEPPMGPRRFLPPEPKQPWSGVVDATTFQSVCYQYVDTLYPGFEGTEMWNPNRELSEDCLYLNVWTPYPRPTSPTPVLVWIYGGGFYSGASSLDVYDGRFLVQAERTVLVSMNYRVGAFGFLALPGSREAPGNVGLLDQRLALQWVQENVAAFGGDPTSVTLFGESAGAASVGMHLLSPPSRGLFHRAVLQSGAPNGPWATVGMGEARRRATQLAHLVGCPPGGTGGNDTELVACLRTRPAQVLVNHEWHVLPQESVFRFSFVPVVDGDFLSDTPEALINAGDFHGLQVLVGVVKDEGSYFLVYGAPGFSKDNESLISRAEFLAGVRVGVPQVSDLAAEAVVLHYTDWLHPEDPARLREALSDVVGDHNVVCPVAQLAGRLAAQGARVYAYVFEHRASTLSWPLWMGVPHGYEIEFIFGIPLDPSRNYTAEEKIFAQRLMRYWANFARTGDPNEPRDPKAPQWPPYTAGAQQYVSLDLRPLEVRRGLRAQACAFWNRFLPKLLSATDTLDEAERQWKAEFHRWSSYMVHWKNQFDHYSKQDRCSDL
row,SMILES,Potency
1,CC(C)(C)c1ccc(OP(=O)(Oc2ccccc2)Oc2ccccc2)cc1,inactive
2,C[C@]12Cc3cn[nH]c3C[C@@H]1CC[C@@H]1[C@@H]2CC[C@@]2(C)[C@H]1CC[C@]2(C)O,inactive
3,CCOP(=S)(NC(C)C)Oc1ccccc1C(=O)OC(C)C (centres undefined),inactive
4,Cc1cc(C2CC2)nc(Nc2ccccc2)n1,inactive
5,CC1=C2C[C@H]3[C@@H](CC=C4C[C@@H](O)CC[C@@]43C)[C@@H]2CC[C@]12O[C@@H]1C[C@H](C)CN[C@H]1[C@H]2C,inactive
6,Cc1ccc2cc3c(ccc4ccccc43)c3c2c1CC3,inactive
7,O=S1OCC2C(CO1)C1(Cl)C(Cl)=C(Cl)C2(Cl)C1(Cl)Cl (centres undefined),inactive
8,CN1C2CCC(C)(C)C1CC(OC(=O)C(O)(c1cccs1)c1cccs1)C2 (centres undefined),inactive
9,CCCCCCCc1ccc(O)cc1,inactive
10,CCN(CC)CCc1c[nH]c2ccccc12,inactive
11,C#CCC1=C(C)C(OC(=O)C2C(C=C(C)C)C2(C)C)CC1=O (centres undefined),inactive
12,CN1CCc2cc(Cl)c(O)cc2[C@H]2c3ccccc3CC[C@@H]21,inactive
13,CSC1=N[C@@](C)(c2ccccc2)C(=O)N1Nc1ccccc1,inactive
14,O=[N+]([O-])c1cccc2cccc([N+](=O)[O-])c12,inactive
15,Oc1ccc([C@H]2CNCc3c2ccc(O)c3O)cc1O,inactive
16,CO/N=C(\C(=O)OC)c1ccccc1CO/N=C(\C)c1cccc(C(F)(F)F)c1,inactive
17,FC(F)C(F)(F)OCC(Cn1cncn1)c1ccc(Cl)cc1Cl (centres undefined),inactive
18,C[C@H]1[C@H](c2ccc(Cl)cc2)SC(=O)N1C(=O)NC1CCCCC1,inactive
19,c1ccc(Nc2ccc(Nc3ccccc3)cc2)cc1,inactive
20,c1csc(-c2ccc(-c3cccs3)s2)c1,inactive
21,CCCCCCC[CH2][Sn]([Cl])([Cl])[CH2]CCCCCCC,inactive
22,Nc1ccc(N=Nc2ccccc2)cc1,inactive
23,Clc1ccc(C(c2ccc(Cl)cc2)C(Cl)Cl)cc1,inactive
24,CCN(CC)Cc1nccn1-c1ccc([N+](=O)[O-])cc1C(=O)c1ccccc1Cl,inactive
25,C=Cc1cccc(CCl)c1,inactive
26,S=C=NCCc1ccccc1,inactive
27,N#Cc1c[nH]cc1-c1cccc2c1OC(F)(F)O2,inactive
28,c1ccc(N=NNc2ccccc2)cc1,inactive
29,ClC1=C(Cl)[C@]2(Cl)[C@@H]3[C@H]4C[C@H]([C@@H]5O[C@H]45)[C@@H]3[C@@]1(Cl)C2(Cl)Cl,inactive
